Source: publication PMC7862700, “An all-to-all approach to the identification of sequence-specific readers for epigenetic DNA modifications on cytosine”

Columns and labels:
Assay in all cases: DAPPL (digital affinity profiling via proximity ligation, sequencing); 10 mM Tris-HCl pH 7.5, 50 mM NaCl, 1 mM DTT, 4% glycerol, room temperature, 30 min; GST-TFs on glutathione beads, 16-mer random dsDNA library, 0.1% formaldehyde crosslink after washing; high values mean tight binding
[1] = molecular target: T1, FLI1 (Homo sapiens, UniProt Q01543 1-452); conditions: protein: recombinant; tags: N-terminal GST; dsDNA, one strand shown
T1 sequence: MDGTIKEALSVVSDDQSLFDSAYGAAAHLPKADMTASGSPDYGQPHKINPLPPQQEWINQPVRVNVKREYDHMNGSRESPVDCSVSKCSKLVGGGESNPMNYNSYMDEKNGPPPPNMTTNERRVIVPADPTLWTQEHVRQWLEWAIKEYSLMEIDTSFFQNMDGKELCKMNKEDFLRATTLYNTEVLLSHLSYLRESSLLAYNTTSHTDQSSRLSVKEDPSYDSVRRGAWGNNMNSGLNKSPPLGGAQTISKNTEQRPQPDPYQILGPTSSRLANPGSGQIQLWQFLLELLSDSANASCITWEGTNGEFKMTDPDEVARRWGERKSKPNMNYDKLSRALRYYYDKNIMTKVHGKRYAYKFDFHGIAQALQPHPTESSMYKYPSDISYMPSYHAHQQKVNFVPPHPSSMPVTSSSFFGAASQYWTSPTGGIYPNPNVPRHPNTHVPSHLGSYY
Summary of the method: (§1)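 The binding signal reported is, for every hexamer, its read frequency for a factor over its read frequency for the tag-only sample. Reads came from pools of yeast-expressed, GST-fused human transcription factors on glutathione beads, barcoded with DNA and mixed with that sample, which were incubated with 200 nmole of a random double-stranded 16-mer DNA library in Tris/NaCl/DTT/glycerol buffer at room temperature for 30 min. After washing, the pools were crosslinked with 0.1% formaldehyde, proximity-ligated with BsaI/T4 ligase for 1 h at 37 °C, PCR-amplified and sequenced on an Illumina NextSeq500.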

[2] = molecular target: T2, ELK1 (Homo sapiens, UniProt P19419 1-428); conditions: protein: recombinant; tags: N-terminal GST; dsDNA, one strand shown
T2 sequence: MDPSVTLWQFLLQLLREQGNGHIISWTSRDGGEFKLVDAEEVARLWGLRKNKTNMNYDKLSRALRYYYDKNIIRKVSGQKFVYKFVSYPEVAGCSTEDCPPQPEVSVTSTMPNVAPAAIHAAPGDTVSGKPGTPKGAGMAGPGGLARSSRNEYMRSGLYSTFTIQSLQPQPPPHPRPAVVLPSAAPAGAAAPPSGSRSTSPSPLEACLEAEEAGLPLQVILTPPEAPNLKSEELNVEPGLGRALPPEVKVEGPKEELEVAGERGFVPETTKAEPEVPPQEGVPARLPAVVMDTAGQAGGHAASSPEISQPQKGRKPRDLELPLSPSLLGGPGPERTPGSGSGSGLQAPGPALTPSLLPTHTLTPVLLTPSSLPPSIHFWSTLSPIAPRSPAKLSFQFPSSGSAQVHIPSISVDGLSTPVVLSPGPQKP
Summary of the method: as §1

[3] = molecular target: T3, GABPA (Homo sapiens, UniProt Q06546 1-454); conditions: protein: recombinant; tags: N-terminal GST; dsDNA, one strand shown
T3 sequence: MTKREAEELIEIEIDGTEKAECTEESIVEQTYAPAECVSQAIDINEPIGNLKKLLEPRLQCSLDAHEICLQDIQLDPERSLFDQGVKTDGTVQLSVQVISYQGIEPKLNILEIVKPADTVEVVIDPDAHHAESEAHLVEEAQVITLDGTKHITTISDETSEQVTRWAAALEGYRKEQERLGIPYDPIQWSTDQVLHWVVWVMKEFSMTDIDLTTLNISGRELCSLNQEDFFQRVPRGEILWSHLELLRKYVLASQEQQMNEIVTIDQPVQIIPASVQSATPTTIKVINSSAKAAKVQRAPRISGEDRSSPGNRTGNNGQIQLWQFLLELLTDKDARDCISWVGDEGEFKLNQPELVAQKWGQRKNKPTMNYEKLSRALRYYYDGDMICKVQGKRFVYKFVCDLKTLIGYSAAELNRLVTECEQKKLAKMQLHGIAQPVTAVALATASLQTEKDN
Summary of the method: as §1

[4] = molecular target: T4, ERG (Homo sapiens, UniProt P11308 1-479); conditions: protein: recombinant; tags: N-terminal GST; dsDNA, one strand shown
T4 sequence: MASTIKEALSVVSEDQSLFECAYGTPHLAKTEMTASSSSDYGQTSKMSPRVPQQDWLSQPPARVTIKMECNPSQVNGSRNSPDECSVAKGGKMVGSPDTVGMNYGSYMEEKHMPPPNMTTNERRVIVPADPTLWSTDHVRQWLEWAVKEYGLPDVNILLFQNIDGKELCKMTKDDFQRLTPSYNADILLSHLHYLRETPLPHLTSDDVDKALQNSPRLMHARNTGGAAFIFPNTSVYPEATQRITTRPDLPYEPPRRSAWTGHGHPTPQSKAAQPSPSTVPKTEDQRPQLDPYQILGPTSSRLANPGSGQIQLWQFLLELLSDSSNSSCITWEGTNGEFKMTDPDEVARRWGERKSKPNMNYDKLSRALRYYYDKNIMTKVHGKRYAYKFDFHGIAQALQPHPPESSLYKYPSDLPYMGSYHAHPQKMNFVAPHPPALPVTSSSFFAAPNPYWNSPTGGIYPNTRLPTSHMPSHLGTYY
Summary of the method: as §1

[5] = molecular target: ELF1 (Homo sapiens, UniProt P32519 1-619); conditions: protein: recombinant; tags: N-terminal GST; dsDNA, one strand shown
Chain of ELF1 (P32519 whole entry): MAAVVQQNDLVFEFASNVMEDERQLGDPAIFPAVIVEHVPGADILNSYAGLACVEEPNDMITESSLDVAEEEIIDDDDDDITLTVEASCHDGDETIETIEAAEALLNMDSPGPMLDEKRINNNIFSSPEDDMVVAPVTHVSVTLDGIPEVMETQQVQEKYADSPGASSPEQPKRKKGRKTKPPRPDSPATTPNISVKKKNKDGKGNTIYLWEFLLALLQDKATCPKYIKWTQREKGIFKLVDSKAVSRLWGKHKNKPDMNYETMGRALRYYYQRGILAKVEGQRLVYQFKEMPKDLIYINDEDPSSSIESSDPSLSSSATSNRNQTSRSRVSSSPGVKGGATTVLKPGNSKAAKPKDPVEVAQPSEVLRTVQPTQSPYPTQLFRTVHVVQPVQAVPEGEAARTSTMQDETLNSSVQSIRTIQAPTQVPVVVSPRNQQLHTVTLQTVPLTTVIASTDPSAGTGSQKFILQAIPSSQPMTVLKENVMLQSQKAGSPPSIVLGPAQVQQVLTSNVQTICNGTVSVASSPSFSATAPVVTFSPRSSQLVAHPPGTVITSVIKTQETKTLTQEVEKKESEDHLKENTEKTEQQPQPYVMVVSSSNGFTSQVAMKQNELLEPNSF
Summary of the method: as §1

[6] = molecular target: T5, EHF (Homo sapiens, UniProt Q9NZC4 1-300); conditions: protein: recombinant; tags: N-terminal GST; dsDNA, one strand shown
T5 sequence: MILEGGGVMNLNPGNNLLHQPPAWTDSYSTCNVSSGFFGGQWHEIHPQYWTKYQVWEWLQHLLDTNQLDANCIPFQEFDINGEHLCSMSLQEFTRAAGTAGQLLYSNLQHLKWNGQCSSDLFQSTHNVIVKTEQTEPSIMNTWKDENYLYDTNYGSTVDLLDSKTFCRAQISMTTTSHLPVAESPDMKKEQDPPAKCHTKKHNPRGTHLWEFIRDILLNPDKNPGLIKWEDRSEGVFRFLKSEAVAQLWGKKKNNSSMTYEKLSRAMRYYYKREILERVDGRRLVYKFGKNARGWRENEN
Summary of the method: as §1

[7] = molecular target: SPI1 (Homo sapiens, UniProt P17947 1-270); conditions: protein: recombinant; tags: N-terminal GST; dsDNA, one strand shown
Summary of the method: as §1

[8] = molecular target: SPIB (Homo sapiens, UniProt Q01892 1-262); conditions: protein: recombinant; tags: N-terminal GST; dsDNA, one strand shown
Chain of SPIB (Q01892 whole entry): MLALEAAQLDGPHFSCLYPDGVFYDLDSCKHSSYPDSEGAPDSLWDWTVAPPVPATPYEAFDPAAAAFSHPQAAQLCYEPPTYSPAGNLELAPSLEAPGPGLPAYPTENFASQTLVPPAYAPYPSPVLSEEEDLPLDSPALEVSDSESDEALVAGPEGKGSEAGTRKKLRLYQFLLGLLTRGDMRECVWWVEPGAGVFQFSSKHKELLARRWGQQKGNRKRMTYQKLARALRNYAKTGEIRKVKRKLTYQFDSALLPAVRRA
Summary of the method: as §1

[9] = molecular target: T6, ELK3 (Homo sapiens, UniProt P41970 1-407); conditions: protein: recombinant; tags: N-terminal GST; dsDNA, one strand shown
T6 sequence: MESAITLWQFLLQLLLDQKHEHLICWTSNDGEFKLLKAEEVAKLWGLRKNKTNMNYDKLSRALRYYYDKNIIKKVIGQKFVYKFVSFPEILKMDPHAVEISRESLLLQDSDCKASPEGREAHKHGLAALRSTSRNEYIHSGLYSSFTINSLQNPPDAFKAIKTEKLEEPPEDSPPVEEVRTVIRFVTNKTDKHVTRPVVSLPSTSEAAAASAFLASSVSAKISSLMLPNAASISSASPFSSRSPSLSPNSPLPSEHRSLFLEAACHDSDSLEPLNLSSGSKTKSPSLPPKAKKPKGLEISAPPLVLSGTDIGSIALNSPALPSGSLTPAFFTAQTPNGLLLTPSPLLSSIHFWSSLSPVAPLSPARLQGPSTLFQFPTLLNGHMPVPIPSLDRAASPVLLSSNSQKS
Summary of the method: as §1

[10] = molecular target: T7, FEV (Homo sapiens, UniProt Q99581 1-238); conditions: protein: recombinant; tags: N-terminal GST; dsDNA, one strand shown
T7 sequence: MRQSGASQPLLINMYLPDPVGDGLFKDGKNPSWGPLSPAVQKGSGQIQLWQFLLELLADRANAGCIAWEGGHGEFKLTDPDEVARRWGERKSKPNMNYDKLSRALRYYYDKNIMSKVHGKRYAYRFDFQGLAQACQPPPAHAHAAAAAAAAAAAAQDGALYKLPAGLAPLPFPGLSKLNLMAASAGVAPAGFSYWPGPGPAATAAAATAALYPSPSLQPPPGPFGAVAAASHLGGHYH
Summary of the method: as §1

[11] = molecular target: ETV5 (Homo sapiens, UniProt P41161 1-510); conditions: protein: recombinant; tags: N-terminal GST; dsDNA, one strand shown
Chain of ETV5 (P41161 whole entry): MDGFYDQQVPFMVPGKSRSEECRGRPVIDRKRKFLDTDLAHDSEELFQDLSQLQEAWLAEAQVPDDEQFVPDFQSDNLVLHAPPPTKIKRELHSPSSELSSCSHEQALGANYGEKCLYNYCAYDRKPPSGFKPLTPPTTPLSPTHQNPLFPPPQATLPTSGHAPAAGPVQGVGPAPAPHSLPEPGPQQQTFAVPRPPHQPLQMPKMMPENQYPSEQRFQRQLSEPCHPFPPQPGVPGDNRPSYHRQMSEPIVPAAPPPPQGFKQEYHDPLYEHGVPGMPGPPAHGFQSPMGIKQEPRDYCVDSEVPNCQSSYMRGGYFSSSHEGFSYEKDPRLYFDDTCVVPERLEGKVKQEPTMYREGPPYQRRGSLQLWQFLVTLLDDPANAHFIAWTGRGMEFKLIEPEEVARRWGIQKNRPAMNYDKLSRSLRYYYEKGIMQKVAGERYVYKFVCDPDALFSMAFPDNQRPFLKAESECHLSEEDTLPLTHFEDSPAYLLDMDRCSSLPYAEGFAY
Summary of the method: as §1

[12] = molecular target: HSF1 (Homo sapiens, UniProt Q00613 1-529); conditions: protein: recombinant; tags: N-terminal GST; chain copies: 3; dsDNA, one strand shown
Chain of HSF1 (Q00613 whole entry): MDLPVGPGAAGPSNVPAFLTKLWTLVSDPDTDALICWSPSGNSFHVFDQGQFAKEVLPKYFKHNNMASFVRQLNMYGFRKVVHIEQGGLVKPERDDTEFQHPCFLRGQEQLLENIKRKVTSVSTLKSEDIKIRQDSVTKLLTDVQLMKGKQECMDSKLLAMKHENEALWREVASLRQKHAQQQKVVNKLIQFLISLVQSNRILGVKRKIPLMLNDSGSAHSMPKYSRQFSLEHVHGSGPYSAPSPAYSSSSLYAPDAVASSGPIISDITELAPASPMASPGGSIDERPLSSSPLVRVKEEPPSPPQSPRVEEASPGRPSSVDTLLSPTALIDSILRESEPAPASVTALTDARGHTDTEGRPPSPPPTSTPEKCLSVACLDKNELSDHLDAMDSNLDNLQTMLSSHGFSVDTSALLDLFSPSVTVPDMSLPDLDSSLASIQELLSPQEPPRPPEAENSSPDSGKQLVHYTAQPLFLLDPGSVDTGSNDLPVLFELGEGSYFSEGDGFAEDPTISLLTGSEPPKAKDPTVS
Summary of the method: as §1

[13] = molecular target: T8, SPIC (Homo sapiens, UniProt Q8N5J4 1-248); conditions: protein: recombinant; tags: N-terminal GST; dsDNA, one strand shown
T8 sequence: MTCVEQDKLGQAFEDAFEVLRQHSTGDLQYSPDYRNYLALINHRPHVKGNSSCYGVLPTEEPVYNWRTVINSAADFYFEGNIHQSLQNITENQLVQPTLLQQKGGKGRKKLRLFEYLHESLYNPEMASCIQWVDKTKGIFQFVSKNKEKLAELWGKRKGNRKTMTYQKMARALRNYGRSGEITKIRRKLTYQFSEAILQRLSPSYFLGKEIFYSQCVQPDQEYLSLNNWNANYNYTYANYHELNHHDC
Summary of the method: as §1

[14] = molecular target: ELF4 (Homo sapiens, UniProt Q99607 1-663); conditions: protein: recombinant; tags: N-terminal GST; dsDNA, one strand shown
Chain of ELF4 (Q99607 whole entry): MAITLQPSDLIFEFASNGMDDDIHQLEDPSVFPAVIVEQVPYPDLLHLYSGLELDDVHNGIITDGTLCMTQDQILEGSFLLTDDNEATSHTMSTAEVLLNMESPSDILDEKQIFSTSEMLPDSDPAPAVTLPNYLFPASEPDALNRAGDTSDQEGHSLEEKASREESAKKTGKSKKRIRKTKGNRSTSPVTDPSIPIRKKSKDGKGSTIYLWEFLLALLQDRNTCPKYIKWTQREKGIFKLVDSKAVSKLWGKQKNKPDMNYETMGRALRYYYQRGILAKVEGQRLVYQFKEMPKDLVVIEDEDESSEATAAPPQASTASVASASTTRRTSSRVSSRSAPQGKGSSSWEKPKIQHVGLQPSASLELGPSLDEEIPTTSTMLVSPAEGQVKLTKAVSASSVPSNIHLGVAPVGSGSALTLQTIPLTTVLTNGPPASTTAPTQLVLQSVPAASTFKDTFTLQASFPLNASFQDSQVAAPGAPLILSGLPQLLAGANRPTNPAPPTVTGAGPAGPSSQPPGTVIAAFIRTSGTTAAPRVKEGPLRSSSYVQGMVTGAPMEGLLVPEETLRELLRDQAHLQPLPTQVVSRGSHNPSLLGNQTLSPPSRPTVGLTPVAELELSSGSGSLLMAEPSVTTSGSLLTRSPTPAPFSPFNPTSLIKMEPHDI
Summary of the method: as §1

[15] = molecular target: T9, ELK4 (Homo sapiens, UniProt P28324-2 1-405); conditions: protein: recombinant; tags: N-terminal GST; dsDNA, one strand shown
T9 sequence: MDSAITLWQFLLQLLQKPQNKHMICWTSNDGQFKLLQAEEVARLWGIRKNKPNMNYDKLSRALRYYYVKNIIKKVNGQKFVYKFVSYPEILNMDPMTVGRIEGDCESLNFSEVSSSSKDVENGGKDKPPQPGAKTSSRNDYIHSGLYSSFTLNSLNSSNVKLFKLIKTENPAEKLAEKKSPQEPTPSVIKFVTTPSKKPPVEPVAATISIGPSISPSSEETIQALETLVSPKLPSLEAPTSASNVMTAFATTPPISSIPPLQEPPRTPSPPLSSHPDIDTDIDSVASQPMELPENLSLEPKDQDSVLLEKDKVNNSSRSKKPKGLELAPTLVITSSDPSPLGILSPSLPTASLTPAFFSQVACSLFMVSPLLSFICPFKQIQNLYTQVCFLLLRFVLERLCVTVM
Summary of the method: as §1

[16] = molecular target: T10, ELF3 (Homo sapiens, UniProt P78545 1-371); conditions: protein: recombinant; tags: N-terminal GST; dsDNA, one strand shown
T10 sequence: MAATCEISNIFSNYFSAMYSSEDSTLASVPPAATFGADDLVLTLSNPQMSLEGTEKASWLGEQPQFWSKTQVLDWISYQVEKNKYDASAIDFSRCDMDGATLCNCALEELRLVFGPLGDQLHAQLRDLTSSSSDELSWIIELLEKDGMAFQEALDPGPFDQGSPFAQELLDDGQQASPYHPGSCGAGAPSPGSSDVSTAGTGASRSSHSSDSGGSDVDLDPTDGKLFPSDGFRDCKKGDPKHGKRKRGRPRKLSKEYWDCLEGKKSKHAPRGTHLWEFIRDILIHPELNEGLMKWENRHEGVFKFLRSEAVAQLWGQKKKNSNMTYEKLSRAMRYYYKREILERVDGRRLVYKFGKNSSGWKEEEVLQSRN
Summary of the method: as §1

[17] = molecular target: ETV1 (Homo sapiens, UniProt P50549 1-477); conditions: protein: recombinant; tags: N-terminal GST; dsDNA, one strand shown
Chain of ETV1 (P50549 whole entry): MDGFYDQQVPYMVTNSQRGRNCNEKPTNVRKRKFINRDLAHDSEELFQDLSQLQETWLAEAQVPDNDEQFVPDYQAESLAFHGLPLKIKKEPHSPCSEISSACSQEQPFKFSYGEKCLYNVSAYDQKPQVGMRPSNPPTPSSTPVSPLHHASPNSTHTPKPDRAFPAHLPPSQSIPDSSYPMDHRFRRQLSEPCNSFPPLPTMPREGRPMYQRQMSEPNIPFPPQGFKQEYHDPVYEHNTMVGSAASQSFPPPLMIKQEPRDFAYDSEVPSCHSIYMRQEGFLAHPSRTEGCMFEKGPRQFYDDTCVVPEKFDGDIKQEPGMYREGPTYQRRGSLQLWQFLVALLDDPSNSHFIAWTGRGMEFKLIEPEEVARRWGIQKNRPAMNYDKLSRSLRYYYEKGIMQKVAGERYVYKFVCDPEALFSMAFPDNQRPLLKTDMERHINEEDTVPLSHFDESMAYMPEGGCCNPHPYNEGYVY
Summary of the method: as §1

CCTCGT
binding signal [1]: 1.16 fold enrichment (6-mer frequency, TF over GST control) | binding signal [2]: 1.1 fold enrichment (6-mer frequency, TF over GST control) | binding signal [3]: 1.39 fold enrichment (6-mer frequency, TF over GST control) | binding signal [4]: 1.24 fold enrichment (6-mer frequency, TF over GST control) | binding signal [5]: 1.3 fold enrichment (6-mer frequency, TF over GST control) | binding signal [6]: 1.18 fold enrichment (6-mer frequency, TF over GST control) | binding signal [7]: 1.31 fold enrichment (6-mer frequency, TF over GST control) | binding signal [8]: 1.13 fold enrichment (6-mer frequency, TF over GST control) | binding signal [9]: 1.37 fold enrichment (6-mer frequency, TF over GST control) | binding signal [10]: 1.18 fold enrichment (6-mer frequency, TF over GST control) | binding signal [11]: 1.19 fold enrichment (6-mer frequency, TF over GST control) | binding signal [12]: 1.08 fold enrichment (6-mer frequency, TF over GST control) | binding signal [13]: 1.25 fold enrichment (6-mer frequency, TF over GST control) | binding signal [14]: 1.25 fold enrichment (6-mer frequency, TF over GST control) | binding signal [15]: 1.29 fold enrichment (6-mer frequency, TF over GST control) | binding signal [16]: 1.24 fold enrichment (6-mer frequency, TF over GST control) | binding signal [17]: 1.39 fold enrichment (6-mer frequency, TF over GST control)
